Here are results for 15 compounds from PubChem BioAssay (NCATS).

Results filed as inconclusive are left out. The source made the active and inactive calls. The call rests on the fitted dose curve; in most records, active means well fitted curve in the direction sought with a large enough effect; inconclusive means small, poorly fitted or top-dose-only effect, or another doubt; inactive means no such curve, though single readings can be large; an effect the other way counts as inactive or inconclusive.

For one assay, the system named is MCC-13. Briefly: qHTS assay to identify novel small-molecules to repurpose for Merkel cell carcinoma treatment (AID 1296009). Further: nearly all actives have a fitted effect of over 60% in size. Further: potency means the concentration at half of the fitted maximal effect. The settings on record: MCC and control cell lines, CellTiter-Glo viability, 72 h; series mostly up to 46 µM. The essentials: (§1)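 Cells were incubated with compound for 72 hr at 37 degree celsius before CellTiter-Glo addition. Luminescence was normalized with no-cell wells as full cytotoxicity and DMSO as baseline.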
A general note: Quantitative high-throughput screening tests each substance at several concentrations.

The next assay deals with MCC-26. The description is as above. The conditions noted are these: MCC and control cell lines, CellTiter-Glo viability, 72 h; series mostly up to 46 µM. The essentials:
as §1
On the technique in general: Cellular ATP, detected with luciferase, serves as a proxy for viable cell number.

The subject of a further assay is MKL-1. The assay is described as above. The settings on record: MCC and control cell lines, CellTiter-Glo viability, 72 h; series mostly up to 46 µM. The essentials:
as §1

The next assay deals with MKL-2. Described as above. The conditions noted are these: MCC and control cell lines, CellTiter-Glo viability, 72 h; series mostly up to 46 µM. An outline of the steps: as §1
For a further assay, the system named is UISO. The assay is described as above. The settings on record: MCC and control cell lines, CellTiter-Glo viability, 72 h; series mostly up to 46 µM. An outline of the steps: as §1
For a further assay, the system named is WaGa. The assay is described as above. The settings on record: MCC and control cell lines, CellTiter-Glo viability, 72 h; series mostly up to 46 µM. An outline of the steps: as §1
The next assay has as its system C33A. Briefly: Primary qHTS to identify gynecologic anti-cancer compounds using libraries of approved drugs and bioactive compounds (AID 1345084). Further: nearly all actives have a fitted effect of over 55% in size. The settings on record: Gynecologic cancer cell panel viability, ATPlite luminescence, 48 h; series mostly up to 57.5 µM. An outline of the steps:
(§2)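 Five-point cytotoxicity, 48 h drug exposure at 37 C, 5% CO2, on cells seeded 16 h beforehand. ATP content read by ATPlite luminescence.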

Another assay relates to CAOV3. Described as above. The conditions noted are these: Gynecologic cancer cell panel viability, ATPlite luminescence, 48 h; series mostly up to 57.5 µM. The essentials:
as §2

The subject of another assay is CASKI. The description is as above. The conditions noted are these: Gynecologic cancer cell panel viability, ATPlite luminescence, 48 h; series mostly up to 57.5 µM. The essentials:
as §2

In another assay the test system is Es-2. The description is as above. The conditions noted are these: Gynecologic cancer cell panel viability, ATPlite luminescence, 48 h; series mostly up to 57.5 µM. The essentials:
as §2

In another assay the test system is HeLa. The assay is described as above. The conditions noted are these: Gynecologic cancer cell panel viability, ATPlite luminescence, 48 h; series mostly up to 57.5 µM. An outline of the steps: as §2
A further assay deals with Hek293T. Described as above. The conditions noted are these: Gynecologic cancer cell panel viability, ATPlite luminescence, 48 h, control line for the selectivity index; series mostly up to 57.5 µM. An outline of the steps: as §2
The test system of the next assay is JEG-3. The description is as above. The settings on record: Gynecologic cancer cell panel viability, ATPlite luminescence, 48 h; series mostly up to 57.5 µM. The essentials: as §2
The test system of the next assay is OV90. Described as above. The settings on record: Gynecologic cancer cell panel viability, ATPlite luminescence, 48 h; series mostly up to 57.5 µM. The essentials: as §2
The test system of the next assay is PA-1. The description is as above. The settings on record: Gynecologic cancer cell panel viability, ATPlite luminescence, 48 h; series mostly up to 57.5 µM. An outline of the steps:
as §2

The test system of a further assay is SKOV3. Described as above. The settings on record: Gynecologic cancer cell panel viability, ATPlite luminescence, 48 h; series mostly up to 57.5 µM. The essentials: as §2
The next assay deals with Tov-21-G. The assay is described as above. The conditions noted are these: Gynecologic cancer cell panel viability, ATPlite luminescence, 48 h; series mostly up to 57.5 µM. The essentials:
as §2

In the next assay the test system is Tov112D. Described as above. The settings on record: Gynecologic cancer cell panel viability, ATPlite luminescence, 48 h; series mostly up to 57.5 µM. The essentials:
as §2

The nature of assay [1]: Drug repurposing screens with cells derived from glioblastoma tumor samples (AID 1345199). Further: nearly all actives have a fitted effect of over 40% in size. The settings on record: GBM patient neurospheres viability, ATP luminescence, 48 h; Potency: tumour line A unless noted; series mostly up to 45.9 µM. An outline of the steps:
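Four patient lines of CD133+ GBM neurospheres were screened at several concentrations; hits were retested in those lines plus three slower-growing GBM lines, using 48-hour treatment and ATP-based viability.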

As for `Oc1ccc2c3c1O[C@H]1c4[nH]c5c(c4C[C@@]4(O)[C@@H](C2)N(CC2CC2)CC[C@]314)C[C@@]1(O)[C@H]2Cc3ccc(O)c4c3[C@@]1(CCN2CC1CC1)[C@H]5O4`, the Potency entry in the assay with MCC-13, in the assay on MCC-26, in the assay on MKL-1, in the assay with MKL-2, with UISO and in the assay on WaGa was “inactive” in each case.
Regarding `CCCC[N+]1(C)[C@H]2CC(OC(=O)[C@H](CO)c3ccccc3)C[C@H]1[C@H]1O[C@H]12` (stereo partly drawn), the Potency entry with MCC-13, in the assay with MCC-26, in the assay on MKL-1, in the assay on MKL-2, in the assay on UISO and in the assay with WaGa was “inactive” throughout.
In the case of `C[C@]12CCC(=O)C(O)=C1CC[C@@H]1[C@H]3CCC(=O)[C@@]3(C)CC[C@@H]12`, the Potency entry in the assay with MCC-13, in the assay on MCC-26, in the assay with MKL-1, in the assay on MKL-2, with UISO and with WaGa was “inactive” throughout.
Regarding `C[C@]12COC(=O)C[C@@H]1CC[C@@H]1[C@H]2CC[C@@]2(C)[C@H]1CC[C@]2(C)O`, the Potency result in the assay with MCC-13, in the assay with MCC-26, in the assay with MKL-1, in the assay on MKL-2, with UISO and in the assay on WaGa was “inactive” each time.
On to `CC(=CCCC1=CCC(C2=CC(=O)OC2O)OC1O)CCC1=C(C)CCCC1(C)C` (stereo not drawn), for which the Potency result in the assay on MCC-13, in the assay on MCC-26, in the assay with MKL-1, in the assay on MKL-2, with UISO and in the assay on WaGa was “inactive” in each case.
Take `O=C(O)COc1ccccc1`: the Potency entry in the assay on MCC-13, in the assay with MCC-26, in the assay on MKL-1, in the assay with MKL-2, in the assay on UISO and in the assay on WaGa was “inactive” throughout. Also, the Potency result with C33A, in the assay on CAOV3, in the assay on CASKI, in the assay with Es-2, with HeLa and in the assay on Hek293T was “inactive” each time. In addition, the Potency entry in the assay with JEG-3, in the assay with OV90, in the assay with PA-1, in the assay on SKOV3, in the assay on Tov-21-G and in the assay with Tov112D was “inactive” each time. Besides, the Potency result in [1] is “inactive”.
Take `O=S(=O)(F)Cc1ccccc1`: the Potency result with MCC-13, with MCC-26, in the assay on MKL-1, in the assay with MKL-2, in the assay with UISO and with WaGa was “inactive” throughout.
Turning to `COC(=O)[C@@H](N)CCCN=C(N)N[N+](=O)[O-]`, the Potency result in the assay with MCC-13, in the assay with MCC-26, in the assay on MKL-1, with MKL-2, in the assay on UISO and in the assay with WaGa was “inactive” in each case.
Turning to `C[C@H]1CCCC=CC2C[C@H](O)C[C@@H]2[C@H](O)C=CC(=O)O1` (stereo partly drawn), the Potency entry in the assay on MCC-13, with MCC-26, in the assay on MKL-1, in the assay on MKL-2, with UISO and in the assay with WaGa was “inactive” throughout.
`C[C@@H]1[C@H](O)[C@@H](C)C=CC=CCCC=CC=CC=CC=C[C@H](O[C@H]2O[C@@H](C)[C@H](O)[C@@H](N)[C@@H]2O)CC2O[C@](O)(C[C@@H](O)[C@H](O)CC[C@@H](O)C[C@@H](O)C[C@@H](O)CC(=O)O[C@H]1C)C[C@H](O)[C@H]2C(=O)O`: the Potency entry with MCC-13, in the assay on MCC-26, with MKL-1, with MKL-2, in the assay on UISO and in the assay on WaGa was “inactive” each time.
For the compound `COc1cc2cc(c1Cl)N(C)C(=O)C[C@H](OC(=O)C(C)C)[C@]1(C)O[C@H]1[C@H](C)[C@@H]1C[C@@](O)(NC(=O)O1)[C@H](OC)C=CC=C(C)C2`, the Potency result in the assay on MCC-13, with MCC-26, with MKL-1, in the assay on MKL-2, in the assay on UISO and in the assay with WaGa was “inactive” each time.
For `COC1=CC(C)=C[C@@H](C)[C@@H](O)[C@@H](C)CC(C)=CC=C[C@H](OC)[C@H]([C@@H](C)[C@@H](O)[C@H](C)[C@@]2(O)C[C@@H](O)[C@H](C)[C@@H](C(C)C)O2)OC1=O`, the Potency with MCC-13 is 166 nM (active); in the assay with MCC-26 it was 4690 nM (active); in the assay with MKL-1 it was 118 nM (active); in the assay on MKL-2, 105 nM (active); with UISO, 41.8 nM (active); in the assay with WaGa it was 118 nM (active).
For `COc1cccc2c1[C@]13CCN(CC4CC4)[C@H](C2)[C@]1(OC)CCC(=O)C3`, the Potency result in the assay with MCC-13, with MCC-26, in the assay on MKL-1, in the assay on MKL-2, with UISO and with WaGa was “inactive” throughout.
Take `CC=C(C)C(=O)O[C@H]1C(C)=C2[C@@H]3OC(=O)[C@@](C)(O)[C@@]3(O)[C@@H](OC(=O)CCC)C[C@](C)(OC(C)=O)[C@@H]2[C@@H]1OC(=O)CCCCCCC`: the Potency in the assay with MCC-13 was 1870 nM (active); with MCC-26, 1320 nM (active); with MKL-1, 11800 nM (active); in the assay on MKL-2, 3720 nM (active); in the assay with UISO, 235 nM (active); in the assay with WaGa, 1660 nM (active).
Consider `CC(C)[C@]12O[C@@H]1[C@@H]1O[C@]13[C@]1(O[C@H]1C[C@@H]1C4=C(CC[C@@]13C)C(=O)OC4)[C@H]2O`, for which the Potency result with MCC-13, with MCC-26, in the assay on MKL-1, with MKL-2, with UISO and in the assay with WaGa was “inactive” throughout.
